S aureus helic = S. aureus DNA helicase inhibition; purified S. aureus helicase, fluorescence unwinding assay; inhibition, % (concentration not given with the values); hit rate 0.05% among 120,000; AID 485395; in the data active = inhibition above about 25%, passing the limit was not always enough;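 also: 0% = mean of negative control wells and 100% = mean of positive control wells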
Sa growth inh = blocks Staphylococcus aureus growth; S. aureus RN4220 growth, OD600, 20 h, 42 °C; stronger effect = lower value; relative growth, % (test concentration not listed); hit rate 0.53% among 170,000;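 active = relative growth at most 50% at the other temperature and 20+ points below 30 °C, or under 10% at both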
* = called active by the depositor; . = not tested or not shown; ! = a repeat was not active. The entries come from a sample that favours hits as a whole.

SMILES	S aureus helic	Sa growth inh
S=C(Nc1ccc(Cl)cc1Cl)NC(Cn1ccnc1)c1ccccc1 (stereo not given)	.	73
N#Cc1ccccc1OC(=O)CCN1C(=O)c2ccccc2C1=O	9	103
CN1CCN(c2ccc(Nc3ccnc4cc(Cl)ccc34)cc2Cl)CC1	6	98
O=C(/C=C/c1ccco1)N(Cc1nnc(-c2ccccc2Cl)o1)C1CC1	5	107
COc1cccc(CSc2nnc(Cc3cccs3)n2C2CCCCC2)c1	0	5.8*
CCc1cc(-c2[nH]ncc2-c2cnn(-c3ccccc3)c2)c(O)cc1O	17	9.5*
CCC(=O)O[C@H]1[C@H](O[C@@H]2[C@@H](C)[C@H](O[C@H]3C[C@@](C)(OC)[C@@H](O)[C@H](C)O3)[C@@H](C)C(=O)O[C@H](CC)[C@@](C)(O)[C@H](O)[C@@H](C)C(=O)[C@H](C)C[C@@]2(C)O)O[C@H](C)C[C@@H]1N(C)C	.	-0.9*
Cc1ccc(C)c(-n2c(SCc3ccccc3C#N)nnc2-c2cc3sccc3n2C)c1	33	108
CCc1ccc(OC(=O)/C=C/c2ccco2)cc1	-2	106
O=C(Nc1cccnc1)c1ccc(Oc2cc(Cl)cc(Cl)c2)o1	.	106
CC(C)CCNC(=O)C1(C)CCC(=O)N1CCc1ccccc1 (stereo not given)	-33	93
COc1ccc(C(c2ccc3cccnc3c2O)N2CCOCC2)cc1 (stereo not given)	18	8.8*
O=C(CCn1cnc2onc(-c3ccc(F)cc3)c2c1=O)N1CCCCCC1	12	103
O=C(O)c1ccc(-c2cccc(C(F)(F)F)c2)o1	-3	45*
NC(=O)N/N=C/c1ccc(-c2ccc(Cl)cc2)o1	8	93
N#Cc1cnc2ccnn2c1N	-11	97
CCCCN(CC)c1nc(N)c2c(N)nc(SCC(=O)O)cc2c1C#N	-15	6.2*
CCCOC(=O)C(N)c1ccccc1 (stereo not given)	0	107
C=CC[n+]1ccc(/C=C/c2ccccc2O)c2ccccc21	42*	34
CCNc1nc(-c2ccccc2)no1	8	89
Cc1ccc(CC(=O)N2CCCc3ccccc32)cc1	17	109
Cc1ccc(C(O)CN=Cc2c(O)ccc3ccccc23)cn1 (stereo not given)	-21	103
COc1ccc(C2C(C(=O)NC(C)C)c3ccccc3C(=O)N2Cc2ccc(F)cc2)cc1 (stereo not given)	7	105
NC(=S)N/N=C/c1ccccc1OCC(=O)O	7	95
CCC(=O)/C=C1/Sc2ccc(C)cc2N1CC	1	127
SMILES	S aureus helic	Sa growth inh
CNC(=O)Nc1cc(C(F)(F)F)cc(C(F)(F)F)c1	.	78
COc1cccc2c1CCN(Cc1cccc(C)c1)C2=O	-2	5.1*
CO[C@H]1/C=C/O[C@@]2(C)Oc3c(C)c(O)c4c(O)c(c(/C=N/N5CCN(C)CC5)c(O)c4c3C2=O)NC(=O)/C(C)=C\C=C\[C@H](C)[C@H](O)[C@@H](C)[C@@H](O)[C@@H](C)[C@H](OC(C)=O)[C@@H]1C	.	1.6*
Cc1cccc(N2CCN(CCNC(=O)c3c(C)nn(-c4ccc(F)cc4)c3-n3cccc3)CC2)c1C	15	105
C=CCSc1ncc2c(=S)[nH]c(=S)[nH]c2n1	.	0.0*
CC(C)(C)c1ccc(Cn2c(=N)n(CC(O)c3ccco3)c3ccccc32)cc1 (stereo not given)	-4	31
Cc1cc(C)cc(NC(=S)NC2CCCCC2)c1	.	79
c1ccc2c(CNc3ncn[nH]3)cccc2c1	14	119
CCn1cc(C(=O)O)c(=O)c2cc(F)c(N3CCN(C(=O)c4ccccc4F)CC3)cc21	14	51
OC(c1ccccc1)c1ccc2c(c1)c1c3n2CCNC3CCC1 (stereo not given)	-2	87
O=C(Cc1ccccc1F)Nc1cccc(-c2nn[nH]n2)c1	-9	103
CC(=O)O[C@H]1C[C@@]2(C)[C@@H](C[C@@H](O)C3[C@]2(C)CC[C@H]2[C@H](C)[C@H](O)CC[C@]32C)/C1=C(/CCC=C(C)C)C(=O)O (stereo not given in full)	.	0.6*
CC/C(=N/NC(=O)c1ccccc1C)c1ccc(O)cc1	.	98
Cc1ccc(C#N)c(SCCCn2c(=O)[nH]c3ccccc32)n1	10	116
COc1cccc(-c2nnc(NC(=O)c3ccc(S(=O)(=O)N(Cc4ccccc4)C(C)C)cc3)o2)c1	-3	0.4*
CN(C)c1ccc(/C=C2\C(=O)ON=C2c2cccs2)c(Cl)c1	.	92
CN(C)CC1COc2ccccc2C1=O (stereo not given)	.	-0.4*
O=S(=O)(Nc1ccc(O)c2ccccc12)c1ccccc1	2	5.0*
COc1ccc(Br)cc1CNC(=O)c1cc2c(=O)[nH]c3ccccc3c2n1C	16	99
O=C(c1ccccc1)C(Sc1nnc(-c2ccco2)o1)c1ccccc1 (stereo not given)	0	92

Bioassay records: PubChem, ICCB-Longwood Screening Facility, Harvard Medical School
